In PubChem BioAssay one finds composite z-score, z-score and composite Z-score data, which are given here for 5 compounds.

Active and inactive are the calls of the source.

Test [1] has as its system Human papillomavirus type 1a protein E7 (residues 44-93). The test can be described thus: HPV1a E7 fragment binders on microarrays, primary screen, biochemical, small-molecule microarray, residues 44-93, 635 nm fluorescence (AID 1108).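 Note: E7 fragment applied at 1 µg/mL in TBST for 1 h at 4 C; score combines spot fluorescence with its signal to noise ratio.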 To be noted: small-molecule microarray binding, fluorescence 635 nm; higher = more signal.
The nature of test [2]: modulators of HCV replicon luciferase signal, primary screen, HCV replication inhibitor project, Huh7 cells, luciferase reporter (AID 1109).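 Note: huh7 hepatoma cells harbouring a luciferase neomycin HCV replicon reporter; luciferase luminescence as measure of HCV replicon replication; test concentration not given here.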 To be noted: 48 h, higher = more signal.
Test [3] deals with Left-right determination factor 2 (Homo sapiens) (UniProt O00292). The test can be described thus: LEFTY2 binders on small-molecule microarrays, primary screen, biochemical, small-molecule microarray, 635 nm fluorescence scan (AID 1110). To be noted: LEFTY2 binding, higher = more signal.
Chain of Left-right determination factor 2 (Homo sapiens) (O00292 whole entry, looked up): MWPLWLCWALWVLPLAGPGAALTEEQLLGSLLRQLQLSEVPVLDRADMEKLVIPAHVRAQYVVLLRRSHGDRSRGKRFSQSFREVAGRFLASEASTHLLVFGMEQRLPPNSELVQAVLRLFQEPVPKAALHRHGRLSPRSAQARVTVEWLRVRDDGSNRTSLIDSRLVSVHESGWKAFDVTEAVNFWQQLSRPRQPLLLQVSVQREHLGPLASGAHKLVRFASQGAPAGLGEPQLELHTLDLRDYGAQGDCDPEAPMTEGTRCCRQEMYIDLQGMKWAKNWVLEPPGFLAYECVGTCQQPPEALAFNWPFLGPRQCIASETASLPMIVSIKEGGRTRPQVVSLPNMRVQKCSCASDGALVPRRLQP
The target of test [4] is Calmodulin-1 (Homo sapiens) (UniProt P0DP23). Kind of test: CALM1 binders on microarrays, EGTA buffer, profiling panel, biochemical, small-molecule microarray, Cy5-labelled CALM1 (AID 1111).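 Note: labelled calmodulin applied in Tris saline Tween buffer holding calcium plus EGTA and DTT.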 To be noted: Cy5-CALM1 binding fluorescence, higher = more signal.
The target is the same in test [5]. Kind of test: calcium-bound CALM1 binders on microarrays, profiling panel, artefact control for SMM control-protein annotation, biochemical, small-molecule microarray, Cy5-labelled CALM1, plus calcium (AID 1112).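 Note: score merges spot fluorescence with signal to noise from triplicate slides.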 To be noted: Cy5-CALM1 binding fluorescence, higher = more signal.
Test [6] in a line: small-molecule microarray binders of probe aWnt5a, primary screen, biochemical, biotinylated probe, 635/667 nm fluorescence (AID 1113).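 Note: score merges 667 nm fluorescence intensity with signal-to-noise per printed feature.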 To be noted: higher = more signal.
A short description of test [7]: small-molecule microarray binders of probe aShh, primary screen, biochemical, biotinylated probe, 635/667 nm fluorescence (AID 1114).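 Note: probe is biotin-labelled aShh protein from a stem cell growth factor screen; measures binding of labelled protein to compounds printed on the slide; score merges feature fluorescence at 667 nm with signal-to-noise.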 To be noted: higher = more signal.
Test [8] can be described thus: small-molecule microarray binders of probe aNog, primary screen, biochemical, biotinylated probe, 635/667 nm fluorescence (AID 1115).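 Note: probe is biotinylated aNog protein used at 0.15 µg/mL for 1 h at 4 C; z-score combines 667 nm fluorescence of each spot with its signal to noise.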 To be noted: higher = more signal.
Test [9] has as its target Torsin-1A-interacting protein 1 (Homo sapiens) (UniProt Q5JTV8). Kind of test: LAP1 binders from COS7 cell lysate, primary screen, small-molecule microarray, 635/667 nm fluorescence (AID 1116). To be noted: COS7-hLAP1 lysate binding, 635 nm fluorescence, higher = more signal.
Test [10] deals with Alpha-bungarotoxin (Bungarus multicinctus) (UniProt P60615). The test can be described thus: alpha-bungarotoxin binders on microarray, profiling panel, artefact control for SMM control protein annotation, biochemical, small-molecule microarray, Alexa647 label, 635/667 nm fluorescence (AID 1117). To be noted: alpha-BTX-A647 binding fluorescence, higher = more signal.
Chain of Alpha-bungarotoxin (Bungarus multicinctus) (P60615 whole entry, looked up): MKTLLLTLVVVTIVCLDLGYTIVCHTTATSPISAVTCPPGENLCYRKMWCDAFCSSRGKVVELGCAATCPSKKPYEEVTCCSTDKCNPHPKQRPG
In a further test the target is Albumin (Bos taurus) (UniProt P02769). The test can be described thus: bovine serum albumin binders on microarray, profiling panel, artefact control for SMM control protein annotation, biochemical, small-molecule microarray, Alexa647 label, 635/667 nm fluorescence (AID 1118).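 Note: score merges 667 nm emission intensity and signal-to-noise per printed compound spot.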 To be noted: BSA-A647 binding, fluorescence 635 nm, higher = more signal.
Chain of Albumin (Bos taurus) (P02769 whole entry, looked up): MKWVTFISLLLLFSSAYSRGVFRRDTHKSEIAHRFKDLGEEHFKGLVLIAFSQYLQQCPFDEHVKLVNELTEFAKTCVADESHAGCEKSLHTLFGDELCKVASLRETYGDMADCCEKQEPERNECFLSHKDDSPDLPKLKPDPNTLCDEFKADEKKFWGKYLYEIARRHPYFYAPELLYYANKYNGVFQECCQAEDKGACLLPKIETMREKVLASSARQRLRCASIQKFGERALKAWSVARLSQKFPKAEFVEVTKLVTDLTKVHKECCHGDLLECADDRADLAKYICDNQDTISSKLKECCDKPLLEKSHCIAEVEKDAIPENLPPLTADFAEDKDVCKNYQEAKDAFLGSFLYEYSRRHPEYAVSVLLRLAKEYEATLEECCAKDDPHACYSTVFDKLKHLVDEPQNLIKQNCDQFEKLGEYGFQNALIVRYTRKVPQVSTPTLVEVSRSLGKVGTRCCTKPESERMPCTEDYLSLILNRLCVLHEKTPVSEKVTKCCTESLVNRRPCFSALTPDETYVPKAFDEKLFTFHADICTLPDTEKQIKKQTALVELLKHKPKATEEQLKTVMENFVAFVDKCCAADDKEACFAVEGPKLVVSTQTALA
The nature of test [11]: small-molecule microarray binders of probe aXIP, primary screen, biochemical, NeuroSMM set, 635/667 nm fluorescence (AID 1119).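 Note: probe is the protein aXip251-270 applied at 1 µg/mL to compound-printed slides; binding of probe to printed compounds measured as 667 nm fluorescence plus signal to noise.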 To be noted: higher = more signal, called active from +8 up or from −8 down.
Test [12] is described as follows: small-molecule binders of probe aNOTCH3, primary screen, biochemical, small-molecule microarray, 635/667 nm fluorescence (AID 1120).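 Note: probe is a biotin-tagged antibody raised against NOTCH3 rather than NOTCH3 protein; score merges spot fluorescence near 667 nm with spot signal to noise.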 To be noted: higher = more signal.
The nature of test [13]: small-molecule binders of probe aNOTCH2, primary screen, biochemical, small-molecule microarray, 635/667 nm fluorescence (AID 1121).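 Note: score merges feature fluorescence read at 667 nm with its signal to noise.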 To be noted: higher = more signal.
For test [14], the target named is Carbonic anhydrase 2 (Homo sapiens) (UniProt P00918). Kind of test: CAII small-molecule binders, profiling panel, biochemical, small-molecule microarray, Alexa647-labelled CAII (AID 1122). To be noted: CAII-A647 binding fluorescence, higher = more signal.
A short description of test [15]: COS7 lysate on small-molecule microarray, probe aHis, 635 nm (AID 1123).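 Note: z-score combines 667nm fluorescence intensity with signal-to-noise per printed compound spot.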 To be noted: COS7 cell lysate, fluorescence, higher = more signal.
Test [16] is described as follows: compound binding in COS7 lysate, probe aLAP1, primary screen, cell lysate, small-molecule microarray (AID 1124).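 Note: lysate comes from COS7 cells expressing LAP1 and is applied at 0.3 µg/mL; score merges spot fluorescence near 667 nm with signal-to-noise over triplicate slides.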 To be noted: probe aLAP1, fluorescence, higher = more signal.
The next test relates to Sam68 (KHDRBS1). The test can be described thus: Sam68 small-molecule binders, primary screen, biochemical, small-molecule microarray, 635 nm fluorescence (AID 1125).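 Note: score merges 667 nm channel intensity with signal to noise over triplicate slides.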 To be noted: small-molecule microarray binding, higher = more signal.
Test [17] deals with Chordin-like protein 2 (CHRDL2). The test can be described thus: CHRDL2 small-molecule binders, primary screen, biochemical, small-molecule microarray, 635 nm fluorescence (AID 1126).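 Note: printed compound slides probed with Chrdl2 protein at 4 µg/mL for 1 h at 4 C; score merges 667 nm emission intensity with signal to noise over three replicate slides.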 To be noted: small-molecule microarray binding, fluorescence 635 nm; higher = more signal.
Test [18] addresses Concanavalin-A (Canavalia ensiformis) (UniProt P02866). The test can be described thus: ConA small-molecule binders, primary screen, artefact control for SMM control protein annotation, biochemical, small-molecule microarray, Alexa647 label, 635 nm (AID 1127).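 Note: z combines 667 nm emission intensity with signal-to-noise across three replicate slides.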 To be noted: ConA-A647 binding fluorescence, higher = more signal.

Chain of Concanavalin-A (Canavalia ensiformis) (P02866 whole entry, looked up): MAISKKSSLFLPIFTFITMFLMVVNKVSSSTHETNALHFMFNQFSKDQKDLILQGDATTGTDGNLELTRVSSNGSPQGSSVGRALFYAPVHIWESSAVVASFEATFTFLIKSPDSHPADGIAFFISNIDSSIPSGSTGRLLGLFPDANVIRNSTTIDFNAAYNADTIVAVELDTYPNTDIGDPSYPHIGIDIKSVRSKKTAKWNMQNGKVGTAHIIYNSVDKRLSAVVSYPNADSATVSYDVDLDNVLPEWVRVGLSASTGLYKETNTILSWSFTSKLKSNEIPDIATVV
Chain of Torsin-1A-interacting protein 1 (Homo sapiens) (Q5JTV8 whole entry, looked up): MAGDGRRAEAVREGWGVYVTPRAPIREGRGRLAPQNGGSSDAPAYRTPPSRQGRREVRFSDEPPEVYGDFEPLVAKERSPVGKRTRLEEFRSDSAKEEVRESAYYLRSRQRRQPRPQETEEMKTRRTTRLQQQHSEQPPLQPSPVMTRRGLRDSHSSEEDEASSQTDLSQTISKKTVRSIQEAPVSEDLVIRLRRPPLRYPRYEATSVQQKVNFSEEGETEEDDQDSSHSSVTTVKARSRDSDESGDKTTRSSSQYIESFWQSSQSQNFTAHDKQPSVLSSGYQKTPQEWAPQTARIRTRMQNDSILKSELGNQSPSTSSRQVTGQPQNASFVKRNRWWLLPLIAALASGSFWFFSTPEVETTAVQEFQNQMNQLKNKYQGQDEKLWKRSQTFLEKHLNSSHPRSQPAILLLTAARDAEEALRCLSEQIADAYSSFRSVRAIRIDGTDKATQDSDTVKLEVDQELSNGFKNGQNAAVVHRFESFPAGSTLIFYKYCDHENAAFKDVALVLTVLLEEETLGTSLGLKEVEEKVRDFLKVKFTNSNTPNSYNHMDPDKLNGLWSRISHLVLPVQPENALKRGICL

In the case of `CC(=O)NCCCC[C@@H]1NC(=O)[C@H]2C[C@@H](C(=O)NCCCCCN)[C@@H](c3cccc(OCCO)c3)N2C1=O`, the composite z-score in test [1] was 0.783; in [3], 0.0306; in test [4] it was 1.27; in test [5] it was 1.35; in test [6] it was -0.0403; in [7], -0.0119. For the same compound, the composite z-score was -0.392 in test [8]; 0.718 in test [9]; 1.82 in test [10]; 0.796 with Albumin (Bos taurus); 0.0493 in [12]; -0.0878 in test [13]. For the same compound, the composite z-score in test [14] was found to be 0.715; in test [15], 0.898; in test [16], 0.2; in the test with Sam68 (KHDRBS1) it was 0.993; in [17] it was 0.218; in test [18], 1.2. Moreover, in test [2], the z-score was 0.572. In test [11], the composite Z-score was -0.306 (inactive).
Regarding `COc1cc(C(O)C2C=CC3C(=O)NC(=O)C3N2Nc2ccc(Cl)cc2Cl)cc(OC)c1OC` (stereo not given), the composite z-score in test [1] is 1.44; in [3] it was -0.118; in test [4], 2.03; in test [5] it was 0.866; in test [6] it was 0.0809; in [7], -0.0243. The composite z-score in [8] was 1.22; in test [9], 1.22; in test [10] it was 0.877; with Albumin (Bos taurus) it was 0.254; in test [12], 0.454; in [13], 0.0956. The composite z-score in [14] was 0.752; in [15] it was 2.99; in test [16] it was 0.115; in the test on Sam68 (KHDRBS1) it was 0.79; in test [17], -0.0696; in [18] it was 1.05. For the same compound, the z-score in test [2] stood at 0.221. In [11], the composite Z-score was -0.762 (inactive).
Regarding `O=C1OCCC=C[C@H]2OC34C=CCN(Cn5nnc6ccccc65)C(=O)[C@H]3N(CCCCCO)C(=O)[C@@H]4C12` (stereo not given in full), the composite z-score in test [1] is -0.473; in test [3], -0.511; in test [4] it was -0.212; in test [5], 0.106; in test [6], -0.101; in [7], -0.0769. In addition, the composite z-score in [8] is 0.0599; in test [9], -1.1; in test [10], -1.09; with Albumin (Bos taurus), 0.428; in test [12], -0.193; in [13] it was -0.114. Moreover, the composite z-score in test [14] is 0.87; in test [15], 0.121; in test [16] it was 0.686; in the test with Sam68 (KHDRBS1), -0.464; in test [17], -0.579; in test [18], -1.55. Moreover, the z-score in test [2] was found to be 0.204. Besides, in [11], the composite Z-score is 0.266 (inactive).
In the case of `CC1(C)[C@@H]2CC(C(O)C3C=CC4C(=O)N(c5ccccc5)C(=O)C4N3Nc3ccccc3F)=C[C@@H]1C2` (stereo not given in full), the composite z-score in test [1] was 1.4; in test [3] it was 0.501; in test [4], 1.18; in test [5] it was -0.229; in test [6], 0.164; in [7] it was 0.0639. Further, the composite z-score is -0.256 in [8]; 1.34 in test [9]; 1.12 in [10]; 0.844 in the test with Albumin (Bos taurus); 0.272 in test [12]; -0.229 in test [13]. Further, the composite z-score in test [14] was 0.571; in test [15] it was 2.66; in test [16] it was 0.405; in the test with Sam68 (KHDRBS1), 1.29; in test [17] it was 0.0364; in [18] it was 1.09. In test [2], the z-score was -3.15. Further, in test [11], the composite Z-score is 0.0252 (inactive).
Consider `C[N+](C)(C)CCCCCCNC(=O)[C@H]1C[C@H]2C(=O)N3CCC[C@H]3C(=O)N2[C@H]1c1cccc(OCCO)c1`, for which the composite z-score in test [1] is 0.809; in test [3], 1.46; in [4] it was -0.205; in test [5], -1.14; in test [6], -0.135; in test [7], 0.171. In addition, the composite z-score in [8] is -0.381; in [9], 1.67; in [10], 0.0895; with Albumin (Bos taurus), -0.564; in test [12], 0.398; in [13], -0.0135. Also, the composite z-score stood at 0.662 in [14]; 1.73 in test [15]; 0.787 in test [16]; 0.976 with Sam68 (KHDRBS1); 1.03 in test [17]; 1.15 in [18]. The compound also yielded a z-score in test [2] of 0.609. For the same compound, the composite Z-score in test [11] was 0.491 (inactive).
